Measured values published in PubChem BioAssay.
Activity calls are given as the source filed them.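 How the source made its calls, unless noted: active means NADPH fluorescence slope more negative than the mean of all samples by about 3 SD, 99.7% confidence; inactive means the rest.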

Experiments:
[1] = inhibitors of TNFa-induced NFkB p65 translocation, primary screen, imaging, HUVEC, MLSMR starter and 10KST1 sets (AID 438;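 active means inhibition above 20% together with a positive visual image hit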;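 further: compound added about 3h40 before a 20 min TNFalpha stimulation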;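 on inhibition: signal is the nuclear over cytoplasmic p65 intensity ratio per well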); details: HUVEC TNFa-induced p65 nuclear translocation; cell count: measured here: nuclei count (cytotoxicity indicator), at 2.08 µM; inhibition: at 2 µM, stronger effect = higher value, 0% TNFa-plus-vehicle, 100% no-TNFa wells
[2] = inhibitors of mutant huntingtin aggregation, primary screen, imaging, exon1htt(103Q)mCFP cells, high-content imaging (AID 483;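 active means visual image review flags a hit and inhibition of aggregation exceeds 20%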;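 further: compound exposure lasted 3 days before fixation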;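 on nuclei count: percent of the per-plate median nuclei count of sample wells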); details: exon1htt(103Q)mCFP cell line, aggregate imaging, at 2 µM; inhibition of aggregation: stronger effect = higher value; nuclei count: measured here: cell count, toxicity
[3] = inhibitors of E-selectin induction by TNFa, primary screen, imaging, HUVEC, immunofluorescence, MLSMR starter and 10KST1 sets (AID 487;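 active means visually confirmed hit in the image check and inhibition above 20%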;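 on inhibition: signal is fraction of cell area covered by stained E-selectin grains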;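 on nuclei count: 100% = median nuclei count of all wells on the same plate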); details: HUVEC TNFalpha-induced E-selectin immunofluorescence imaging, at 2 µM; inhibition: stronger effect = higher value; nuclei count: measured here: cell number, toxicity
[4] = target: Voltage-gated potassium channel subunit beta-2 (Rattus norvegicus) (UniProt P62483); assay: KvBeta enzyme negative modulators, primary screen, biochemical, NADPH fluorescence (AID 622;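 active means fluorescence slope higher than the sample average by over 3 SD, cut at about -0.22 in these data, passing the limit was not always enough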;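 further: slope of raw intensity against log time taken from 70 to 1610 s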); details: recombinant KvBeta, 4-cyanobenzaldehyde reduction, at 10 µM, stronger effect = higher value
[5] = target: Voltage-gated potassium channel subunit beta-2 (Rattus norvegicus) (UniProt P62483); assay: KvBeta positive modulators, primary screen, biochemical, NADPH fluorescence (AID 623); details: Recombinant KvBeta, NADPH fluorescence decrease slope, 10 min; at 10 µM; stronger effect = lower value;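 further: fluorescence intensity change per second fitted from 20 to 320 s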
[6] = target: Alpha-2C adrenergic receptor (Homo sapiens) (UniProt P18825); assay: modulators of alpha2C/GIRK thallium flux, primary screen, cell-based, HEK293 alpha2C/GIRK1/2 (AID 624;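 active means fluorescence slope after compound addition differing from the mean of all screened samples at 99.7% confidence, in either direction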;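 further: slope of fluorescence ratio to pre-addition baseline per second over 15 to 24 s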); details: thallium flux BTC fluorescence, at 10 µM, actives lie on both sides
[7] = inhibitors of Sendai virus-induced IRF3 signaling, primary screen, TLR/RLR signaling modifier project, cell-based, Sendai virus stimulus, luciferase, 10K MLSCN set (AID 602276;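 active means inhibition at or above 50% at 10 µM; inactive means inhibition below 50%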;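 further: firefly luciferase from ISG56 promoter only with Renilla not read in this screen; 0% = Sendai virus plus DMSO and 100% = medium plus DMSO without virus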); details: HEK293 RL24 IRF3 luciferase reporter, at 10 µM, stronger effect = higher value
[8] = inhibitors of poly I:C-induced TLR3 signaling, primary screen, cell-based, poly I:C stimulus, luciferase, 10K MLSCN set (AID 602277;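 active means inhibition of the reporter signal at or above 50%; inactive means inhibition below 50%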); details: HEK293-TLR3 RL24 IRF3 luciferase reporter, at 10 µM, stronger effect = higher value

Voltage-gated potassium channel subunit beta-2 (Rattus norvegicus), sequence (P62483 whole entry, looked up): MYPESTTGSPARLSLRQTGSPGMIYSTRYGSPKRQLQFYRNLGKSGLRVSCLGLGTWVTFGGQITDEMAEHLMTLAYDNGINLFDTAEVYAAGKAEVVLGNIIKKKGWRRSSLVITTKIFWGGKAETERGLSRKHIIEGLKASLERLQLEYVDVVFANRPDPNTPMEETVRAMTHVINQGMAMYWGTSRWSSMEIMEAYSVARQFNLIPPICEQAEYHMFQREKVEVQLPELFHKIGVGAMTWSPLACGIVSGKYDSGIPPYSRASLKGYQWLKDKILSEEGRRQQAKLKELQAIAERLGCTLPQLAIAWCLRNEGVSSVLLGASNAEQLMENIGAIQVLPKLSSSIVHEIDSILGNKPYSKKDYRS
Alpha-2C adrenergic receptor (Homo sapiens), sequence (P18825 whole entry, looked up): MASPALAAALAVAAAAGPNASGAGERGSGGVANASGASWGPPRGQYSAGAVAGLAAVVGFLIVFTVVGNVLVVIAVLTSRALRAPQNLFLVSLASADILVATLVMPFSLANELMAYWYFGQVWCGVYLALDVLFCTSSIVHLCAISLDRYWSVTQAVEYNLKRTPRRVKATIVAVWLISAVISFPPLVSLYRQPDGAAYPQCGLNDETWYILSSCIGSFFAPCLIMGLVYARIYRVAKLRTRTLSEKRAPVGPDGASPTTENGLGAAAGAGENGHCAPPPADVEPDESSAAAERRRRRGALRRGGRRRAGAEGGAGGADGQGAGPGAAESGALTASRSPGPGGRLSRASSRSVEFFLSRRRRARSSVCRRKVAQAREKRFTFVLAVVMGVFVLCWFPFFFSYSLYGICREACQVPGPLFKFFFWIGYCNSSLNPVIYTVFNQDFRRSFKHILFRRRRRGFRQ

COC(=O)CSC1=C(C#N)C(c2ccccc2)CC(=O)N1 (centres undefined)
cell count [1]: 317
inhibition [1]: 1.5% (inactive)
inhibition of aggregation [2]: -2.2% (inactive)
nuclei count [2]: 89.5%
inhibition [3]: 7.2% (inactive)
nuclei count [3]: 86.9%
fluorescence slope [4]: -0.372 (inactive)
NADPH fluorescence slope [5]: -1.7e-05 (inactive)
slope [6]: 0.00515 (inactive)
inhibition [7]: 25.3% (inactive)
inhibition [8]: 21.9% (inactive)

CC1=C(C(=O)NCc2ccccc2)C(c2ccccc2OCC(N)=O)NC(=O)N1 (centres undefined)
cell count [1]: 355
inhibition [1]: -8.1% (inactive)
inhibition of aggregation [2]: 14.3% (inactive)
nuclei count [2]: 96.4%
inhibition [3]: -16.7% (inactive)
nuclei count [3]: 98.2%
fluorescence slope [4]: -0.428 (inactive)
NADPH fluorescence slope [5]: 7.3e-06 (inactive)
slope [6]: 0.00981 (inactive)
inhibition [7]: 6.63% (inactive)
inhibition [8]: 14.9% (inactive)

O=S(=O)(c1ccccc1)c1nc(-c2ccco2)oc1NCCCN1CCOCC1
cell count [1]: 548
inhibition [1]: 0% (inactive)
inhibition of aggregation [2]: -3% (inactive)
nuclei count [2]: 88.3%
inhibition [3]: -73.7% (inactive)
nuclei count [3]: 124%
fluorescence slope [4]: -0.502 (inactive)
NADPH fluorescence slope [5]: 1.1e-05 (inactive)
slope [6]: 0.0038 (inactive)
inhibition [7]: 0.535% (inactive)
inhibition [8]: 4.26% (inactive)

COc1ccc(C(=O)c2ccc(OC)c(N)c2)cc1N
cell count [1]: 298
inhibition [1]: -11.7% (inactive)
inhibition of aggregation [2]: -64.9% (inactive)
nuclei count [2]: 3.2%
inhibition [3]: -187% (inactive)
nuclei count [3]: 111%
fluorescence slope [4]: -0.465 (inactive)
NADPH fluorescence slope [5]: -7.4e-05 (inactive)
slope [6]: 0.00541 (inactive)
inhibition [7]: 35% (inactive)
inhibition [8]: 27.2% (inactive)

O=C(Nc1nccs1)c1cccc(NC(=O)C2CC2)c1
cell count [1]: 411
inhibition [1]: -0.5% (inactive)
inhibition of aggregation [2]: -6.6% (inactive)
nuclei count [2]: 98%
inhibition [3]: -19% (inactive)
nuclei count [3]: 116%
fluorescence slope [4]: -0.409 (inactive)
NADPH fluorescence slope [5]: -3.4e-05 (inactive)
slope [6]: 0.00472 (inactive)
inhibition [7]: 2.3% (inactive)
inhibition [8]: -13.6% (inactive)

CN(c1ccccc1C(N)=O)S(=O)(=O)c1ccccc1
cell count [1]: 385
inhibition [1]: -2.9% (inactive)
inhibition of aggregation [2]: -21.8% (inactive)
nuclei count [2]: 95.6%
inhibition [3]: -266% (inactive)
nuclei count [3]: 108%
fluorescence slope [4]: -0.355 (inactive)
NADPH fluorescence slope [5]: 1.6e-05 (inactive)
slope [6]: 0.00547 (inactive)
inhibition [7]: 13% (inactive)
inhibition [8]: 22.7% (inactive)

CC1(C)CNC(=O)CC(C)(C)N1O
cell count [1]: 379
inhibition [1]: 4% (inactive)
inhibition of aggregation [2]: 7.9% (inactive)
nuclei count [2]: 89.4%
inhibition [3]: -66.8% (inactive)
nuclei count [3]: 110%
fluorescence slope [4]: -0.497 (inactive)
NADPH fluorescence slope [5]: -6.2e-06 (inactive)
slope [6]: 0.00315 (inactive)
inhibition [7]: -4.83% (inactive)
inhibition [8]: 19.7% (inactive)

COc1cccc(-c2nnc(NC(=O)c3ccccc3Br)o2)c1
cell count [1]: 718
inhibition [1]: -6.9% (inactive)
inhibition of aggregation [2]: -5.7% (inactive)
nuclei count [2]: 110%
inhibition [3]: -17.4% (inactive)
nuclei count [3]: 117%
fluorescence slope [4]: -0.421 (inactive)
NADPH fluorescence slope [5]: -3.3e-05 (inactive)
slope [6]: 0.00691 (inactive)
inhibition [7]: 4.13% (inactive)
inhibition [8]: 17.2% (inactive)

CCN(C(=O)c1cc(Cl)ccc1OC)C1CCCCC1
cell count [1]: 303
inhibition [1]: 4.5% (inactive)
inhibition of aggregation [2]: 8.5% (inactive)
nuclei count [2]: 109%
inhibition [3]: 15.2% (inactive)
nuclei count [3]: 113%
fluorescence slope [4]: -0.429 (inactive)
NADPH fluorescence slope [5]: -6.2e-05 (inactive)
slope [6]: 0.00399 (inactive)
inhibition [7]: 13.8% (inactive)
inhibition [8]: 42% (inactive)

O=C(COc1ccccc1)N1CCN(c2ncnc3c2cnn3-c2ccccc2)CC1
cell count [1]: 476
inhibition [1]: 1% (inactive)
inhibition of aggregation [2]: 1.3% (inactive)
nuclei count [2]: 108%
inhibition [3]: -4.4% (inactive)
nuclei count [3]: 119%
fluorescence slope [4]: -0.623 (inactive)
NADPH fluorescence slope [5]: -4e-05 (inactive)
slope [6]: 0.00515 (inactive)
inhibition [7]: 14.5% (inactive)
inhibition [8]: -0.433% (inactive)

[O-][n+]1c2ccc3nonc3c2nn1-c1ccccc1Cl
cell count [1]: 340
inhibition [1]: 8.5% (inactive)
inhibition of aggregation [2]: -11.3% (inactive)
nuclei count [2]: 111%
inhibition [3]: -21.9% (inactive)
nuclei count [3]: 118%
fluorescence slope [4]: -0.507 (inactive)
NADPH fluorescence slope [5]: -5.7e-05 (inactive)
slope [6]: 0.0043 (inactive)
inhibition [7]: 0.797% (inactive)
inhibition [8]: -2.81% (inactive)

CCOC(=O)C1CN(S(=O)(=O)c2ccc(C)cc2)CCN1S(=O)(=O)c1ccc(C)cc1 (centres undefined)
cell count [1]: 339
inhibition [1]: 3.3% (inactive)
inhibition of aggregation [2]: -36.8% (inactive)
nuclei count [2]: 117%
inhibition [3]: -114% (inactive)
nuclei count [3]: 122%
fluorescence slope [4]: -0.591 (inactive)
NADPH fluorescence slope [5]: 3.6e-05 (inactive)
slope [6]: 0.00631 (inactive)
inhibition [7]: 8.55% (inactive)
inhibition [8]: 11% (inactive)

COc1ccc(OC)c(NC(=O)c2nnn(Cc3ccc(Br)cc3F)c2N)c1
cell count [1]: 777
inhibition [1]: 0.6% (inactive)
inhibition of aggregation [2]: 20.9% (inactive)
nuclei count [2]: 99.3%
inhibition [3]: -25.4% (inactive)
nuclei count [3]: 116%
fluorescence slope [4]: -0.525 (inactive)
NADPH fluorescence slope [5]: -1.8e-05 (inactive)
slope [6]: 0.00503 (inactive)
inhibition [7]: 1.6% (inactive)
inhibition [8]: 5.74% (inactive)

COc1ccc(NC(=O)C2CCCN(S(=O)(=O)c3cccc4cccnc34)C2)cc1OC (centres undefined)
cell count [1]: 551
inhibition [1]: -2.6% (inactive)
inhibition of aggregation [2]: -0.5% (inactive)
nuclei count [2]: 104%
inhibition [3]: -24.3% (inactive)
nuclei count [3]: 109%
fluorescence slope [4]: -0.559 (inactive)
NADPH fluorescence slope [5]: 8e-06 (inactive)
slope [6]: 0.007 (inactive)
inhibition [7]: 14.2% (inactive)
inhibition [8]: 24.7% (inactive)
